Screening data as filed in PubChem BioAssay.
FXN GAA850 act: frataxin GAA850 promoter activation; HEK293 lucGAA850 FXN promoter luciferase reporter, 24 h; percent of 10 µM SAHA response; activation, % at 6 µM; actives 0.56% (n = 360,000); AID 540364;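 active means activation above the average of all compounds screened plus 3 SD, cutoff fixed separately per campaign, cut at about 7.5% in these data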;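 further: 0% = DMSO wells and 100% = 10 µM SAHA wells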
HSF1 inh: HSF1 inhibition; NIH3T3-HGL HSE-luciferase, MG132-induced, luminescence 8 h; hits give low values; actives 0.77% (n = 300,000); activity change, negative = inhibition, % at 7.5 µM (by protocol);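 active means more than half of replicate wells show activity change below -50%, luminescence cut by over half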;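 further: luciferase reports HSF-1 transcriptional activity via heat shock element; 0% = median of DMSO wells and -100% = zero luminescence signal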
DAX1 inh: inhibitors of human orphan nuclear receptor DAX1 (NR0B1); HEK293 Gal4-DAX1 luciferase reporter, luminescence; P51843; actives 0.99% (n = 340,000); inhibition, % at 6.75 µM; AID 504766;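 active means inhibition above the mean over all tested compounds plus 3 SD, cut at about 4.2% in these data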;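 further: 0% = DAX1-transfected cells with DMSO and 100% = empty-vector control cells with DMSO; inhibition shows as a rise in luminescence from relieved DAX1 repression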
HSF-1 act: increases HSF-1 driven luciferase reporter signal | NIH3T3-HGL HSF-1 luciferase reporter, MG132, 8 h; 100% = twice DMSO control signal | activation, % at 9 µM | actives 1.7% (n = 300,000);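 active means mean replicate activation of at least 50% with a set share of replicates each reaching 50%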;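 further: 0% = median of the neutral control wells and 100% = twice that signal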
HSP90 inh: HSP90 refolding inhibition in rabbit reticulocyte lysate | inhibition, % at 5.6 µM | luciferase refolding luminescence, 3 h | actives 0.91% (n = 290,000);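 active means inhibition above the screen-wide mean plus 3 SD, computed separately per campaign, cut at about 16% in these data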;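 further: 0% = DMSO wells and 100% = 60 µM geldanamycin wells; inhibitors lower the luminescence because luciferase stays unfolded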
AHR activator: activators of human aryl hydrocarbon receptor. P35869. AHR-responsive luciferase reporter cells, luminescence. activation, % at 5 µM. actives 2.5% (n = 320,000). AID 2796; in the data active means activation above about 47%;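 further: 0% = vehicle wells and 100% = reference agonist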
Target sequence (P35869 whole entry, looked up): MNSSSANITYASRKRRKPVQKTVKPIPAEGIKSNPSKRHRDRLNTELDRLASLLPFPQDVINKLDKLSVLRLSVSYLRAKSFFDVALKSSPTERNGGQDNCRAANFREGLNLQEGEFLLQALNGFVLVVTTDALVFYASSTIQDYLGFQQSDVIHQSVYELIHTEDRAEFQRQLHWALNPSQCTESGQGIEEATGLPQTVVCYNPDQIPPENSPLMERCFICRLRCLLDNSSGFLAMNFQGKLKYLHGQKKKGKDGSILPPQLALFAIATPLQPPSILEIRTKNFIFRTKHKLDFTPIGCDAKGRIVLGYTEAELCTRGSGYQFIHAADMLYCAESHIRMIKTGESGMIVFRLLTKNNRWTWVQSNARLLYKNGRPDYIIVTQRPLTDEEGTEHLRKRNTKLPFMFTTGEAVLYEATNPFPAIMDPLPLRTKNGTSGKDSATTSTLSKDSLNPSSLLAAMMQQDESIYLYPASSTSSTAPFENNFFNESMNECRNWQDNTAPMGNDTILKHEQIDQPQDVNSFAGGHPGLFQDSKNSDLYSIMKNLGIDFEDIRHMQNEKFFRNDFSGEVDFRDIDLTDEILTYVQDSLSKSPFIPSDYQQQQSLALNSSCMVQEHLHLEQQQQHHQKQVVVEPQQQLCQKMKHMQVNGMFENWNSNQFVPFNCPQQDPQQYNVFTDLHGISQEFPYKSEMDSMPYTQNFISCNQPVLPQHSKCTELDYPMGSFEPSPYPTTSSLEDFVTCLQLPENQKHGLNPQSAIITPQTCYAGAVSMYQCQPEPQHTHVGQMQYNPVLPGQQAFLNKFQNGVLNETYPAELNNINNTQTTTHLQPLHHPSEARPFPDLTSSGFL
An asterisk follows results filed as active; nt = no result shown. Compounds with a hit are over-represented: about 5.9% of the library has one in this group of screens.

SMILES | FXN GAA850 act | HSF1 inh | DAX1 inh | HSF-1 act | HSP90 inh | AHR activator
C=CCN1C=CC(=C/C=C(/C#N)C(=O)OCC)C=C1 | 5 | 21 | 3 | 18 | 2 | 4
O=C1c2cccc3cccc(c23)C(=O)N1CCCN(C(=O)c1cccs1)c1cccc(F)c1 | 1 | -1 | 0 | -1 | -6 | 51*
O=C(N/N=C/c1c(O)ccc2ccccc12)c1cccnc1 | -6 | -3 | -1 | 11 | -6 | 73*
C(=Cc1c[nH]c2ccccc12)c1ccc2ccccc2n1 | -1 | nt | -2 | nt | nt | nt
CCn1ncc(/C=C/C(=O)c2ccccc2)c1C | 5 | 26 | 3 | 53* | -1 | 2
CCc1sc(C(=O)Nc2ccc(NC(C)=O)cc2)cc1C | 4 | 1 | 0 | -1 | -2 | 0
COC(=O)C1CN(C(=O)c2ccc(OC(F)F)cc2)c2ccccc2O1 (stereo unspecified) | -2 | -6 | 4.3* | -6 | -4 | 40
S=C(NCc1ccccn1)Nc1ccc(Br)cc1Cl | 4 | 40 | 5.6* | 45 | 1 | 7
CCOC(=O)c1sc(NC(=O)c2ccc(OC(C)=O)cc2)nc1C | -1 | nt | 0 | nt | 6 | -8
O=S(=O)(Nc1ccccc1O)c1cccc2cccnc12 | 1 | 36 | 0 | 78* | -1 | -2
CC(=O)Nc1cccc(-c2ccnc3c2CC(C(=O)NCC2CCOCC2)O3)c1 (stereo unspecified) | -3 | nt | nt | nt | nt | nt
COc1ccc(N=C(NN)c2ccc3ccccc3n2)cc1 | -9 | -61* | -2 | -65 | 16 | 71*
CC(C)C(NC(=O)c1ccccc1)C(=O)NC1CCCc2ccccc21 (stereo unspecified) | 0 | nt | 0 | nt | nt | 10
CCSc1nc(-c2ccccc2)cc(=O)[nH]1 | 3 | nt | 1 | nt | nt | 1
Fc1cccc(F)c1/C=N/NC(=S)Nc1cccnc1 | 2 | 11 | 0 | 2 | 2 | 43
Cc1ccc(C(OCC(O)CNCc2ccc(F)cc2)c2ccccc2)cc1 (stereo unspecified) | 0 | -1 | 0 | 9 | 3 | 1
Cc1ccc(S(=O)(=O)N2CCN(S(C)(=O)=O)C2)cc1 | 1 | -63* | -1 | -70 | 0 | 2
Cc1cc(O)c(-c2cc(C(=O)Nc3cccnc3)[nH]n2)cc1C | 6 | 33 | 3 | 64* | -1 | 7
O=C(C=NNc1ccccc1)c1ccccc1 | 2 | nt | 4.5* | nt | nt | nt
COc1nn(-c2ccccc2)c(=O)c(Cl)c1Cl | 6 | -93* | -2 | -94 | -5 | -2
O=C1/C(=C/c2ccccc2Cl)SC(=S)N1CCC(=O)N1CCCCC1CCO (stereo unspecified) | -2 | 39 | 0 | 68* | 5 | 7
CC1CCCCN1S(=O)(=O)c1ccc2[nH]c(=O)cc(C(=O)NCCCN3CCCCCC3)c2c1 (stereo unspecified) | 1 | -5 | 0 | 1 | -6 | -3
Cc1cc(C)c2oc(-c3ccc(Cl)c(NC(=O)c4ccc(C#N)cc4F)c3)nc2c1 | 3 | -8 | 1 | 14 | 1 | 44
S=C(N/N=C/c1cccc2ccccc12)Nc1cccc(Cl)c1 | 1 | 3 | 1 | 18 | 2 | 48*
CCOc1ccc(C(=O)O/N=C(\N)c2ccccn2)cc1OCC | 4 | 41 | 1 | 25 | -2 | 7
SMILES | FXN GAA850 act | HSF1 inh | DAX1 inh | HSF-1 act | HSP90 inh | AHR activator
COc1ccc(N2C(=O)[C@@H]3[C@H](C2=O)[C@H]2c4ccccc4C=CN2[C@@H]3C(=O)Nc2ccccc2)cc1 | 3 | nt | 2 | nt | 1 | 56*
Cc1ccc(CSc2ncn(-c3ccccc3)n2)cc1 | 2 | 22 | 4.2* | 22 | 2 | -3
COc1ccc(OCCNc2cc(Cl)ccc2[N+](=O)[O-])cc1 | -2 | 1 | -1 | -5 | 3 | 3
COc1cc(/C=C/C(=O)c2ccc(Cl)s2)cc(OC)c1O | -4 | 129 | -2 | 174* | 4 | 1
C=C(C1=CCN(S(=O)(=O)C(C)(C)C)[C@H]1CCO)c1ccccc1 | 2 | nt | 5.8* | nt | nt | nt
Cc1c(Cl)cccc1NC(=S)N=Nc1c(O)n(CN2CCOCC2)c2ccccc12 | nt | -1 | -3 | 1 | 4 | 53*
CCC(OC(=O)c1nsc(Cl)c1Cl)C(=O)NCC1CCCO1 (stereo unspecified) | 0 | -10 | 3 | -3 | -3 | 1
Cc1[nH]c2ccccc2c1/C=N/NC(=O)CNC(=O)c1ccco1 | 1 | -3 | nt | 2 | 0 | 12
CCC(CC)c1nc2ccccc2c(=O)[nH]1 | -2 | 1 | 0 | 11 | 1 | -1
CC(C)[C@H](N)c1nnc2n1N=C(c1ccc(Cl)cc1)CS2 | -1 | -3 | 0 | -2 | -3 | 5
O=C(Nc1nccs1)c1ccc(S(=O)(=O)N2CCOCC2)cc1 | 2 | 8 | 2 | 20 | 0 | 5
O=C(Cc1ccccc1[N+](=O)[O-])NCc1ccc(Cl)cc1 | 3 | 16 | 1 | 26 | 2 | 13
CN1c2ccsc2/C(=N/NC(=O)c2c(F)cccc2F)CS1(=O)=O | 1 | -5 | -2 | -3 | 6 | 3
Cc1oc(-c2cccc(Cl)c2)nc1CN(C)C1CCOC1 (stereo unspecified) | 3 | 0 | 1 | 21 | 1 | 10
COc1cc(NC(=O)c2ccc(-c3cccc([N+](=O)[O-])c3)o2)ccc1NC(=O)C(C)C | -4 | -33 | 0 | -41 | 1 | 3
Nc1ccc(C(=O)c2cccs2)cc1 | 4 | 9 | 3 | 42 | -1 | 9
COc1ccccc1NC(=S)N(Cc1ccco1)Cc1cc2cccc(C)c2[nH]c1=O | -1 | 60 | -2 | 119* | -1 | 48*
c1ccc(CCNc2nc(-c3ccccn3)cs2)cc1 | 2 | 32 | -1 | 53* | 0 | 25
COc1ccc(NC(=O)c2ccc3c(c2)NC(=O)CS3)cc1 | 1 | nt | 1 | nt | nt | 0
Cc1ccc(C(=O)NC(=S)Nc2ccc(-c3ccc(CO)o3)cc2)cc1 | 1 | 26 | -1 | 14 | 4 | 0
CCOC(=O)c1ccc(-c2c(-c3cc(OC)c(OC)c(OC)c3)noc2C)cc1F | -1 | -16 | -1 | -34 | 2 | 0
Cc1ccc(NC(=O)c2ccc(F)cc2F)cc1NS(C)(=O)=O | 3 | -6 | nt | 7 | -2 | 61*
Cc1cc(Nc2ccc(F)c(Cl)c2)n2ncnc2n1 | 3 | -5 | 4.5* | -10 | -7 | 4
O=S(=O)(c1ccc(F)cc1)N1CCN=C1SCc1cccnc1 | 3 | 8 | 7.1* | 10 | 1 | 2
